HepG2 viability – qHTS for Inhibitors of TGF-b: Cytotox Counterscreen. HepG2 CAGA-GFP viability, ATP luminescence, 18 h. Potency, µM (doses to about 46.1 µM), for the others: top-dose activity change, negative = cytotoxicity, most hits filed as cytotoxic. hit rate 0.76% among 410,000. AID 588856, 2011
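CellTiter-Glo luminescence gave cytotoxicity after 18 hours at 37 degrees C. The cells were HepG2 CAGA-GFP in 1% FBS DMEM, stimulated with 500 pg/mL TGF-beta after compound addition. %Activity was normalised to no-cell wells (complete cell-killing) and DMSO (no toxicity), and curves were fitted and classified.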
DT40 TDP1 no CPT – qHTS for Inhibitors of human tyrosyl-DNA phosphodiesterase 1 (TDP1): qHTS in cells in absence of CPT | DT40 Tdp1-/- hTDP1 cells, no CPT, ATP luminescence, 48 h | Potency, µM (titrated, usually from 46.2 µM), for the others: at the highest dose activity change, negative = growth inhibition, actives largely listed as inhibitors | hit rate 15% among 420,000; also: % is scaled to controls: 0 for no effect and ±100 for the full control effect; nearly all actives have a fitted effect of over 55% in size
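Luminescent ATP content (CellTiter-Glo) served as the growth readout. Knockout chicken DT40 cells expressing human TDP1 were exposed to compounds without camptothecin for a minimum 48 hr at 37 °C.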
ATXN2 expr inh – Primary qHTS for Inhibitors of ATXN expression; Potency, µM (top dose mostly 57 µM), inactives show top-dose activity change, negative = inhibition, actives largely listed as inhibitors; HEK-293 ATXN2-luciferase reporter, luminescence, 24 h; AID 1745845, 2022; hit rate 0.72% among 360,000; also: % is scaled to controls: 0 for no effect and ±100 for the full control effect; nearly all actives have a fitted effect of over 55% in size
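qHTS (up to 57 uM final) was run with 24 h compound exposure of reporter cells at 37 °C. Each well was multiplexed: SteadyGlo luminescence measured ATXN2-luciferase expression after a fluorogenic Gly-Phe-AFC viability readout (25 uM final).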
ATXN viability – Viability Counterscreen for Primary qHTS for Inhibitors of ATXN expression; S2 cells (HEK-293 line with an ATXN2-luciferase reporter) viability, CellTiter-Fluor protease fluorescence, 24 h; Potency, µM (doses to about 56.7 µM), hits mostly cytotoxic; hit rate 0.49% among 400,000; also: nearly all actives have a fitted effect of over 40% in size
DT40 TDP1 CPT – qHTS for Inhibitors of human tyrosyl-DNA phosphodiesterase 1 (TDP1): qHTS in cells in presence of CPT; chicken DT40 Tdp1-/-;hTDP1 cells + 20 nM CPT, ATP luminescence, 48 h; Potency, µM (highest dose often 46.2 µM), for inactives: top-dose activity change, negative = growth inhibition, actives largely listed as inhibitors; hit rate 12% among 420,000; also: % is scaled to controls: 0 for no effect and ±100 for the full control effect; nearly all actives have a fitted effect of over 55% in size
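Chicken DT40 Tdp1-/- cells complemented with human TDP1, 400 cells/well, exposed to compounds plus 20 nM camptothecin for at least 48 h at 37 C; viability read as ATP content by CellTiter-Glo luminescence.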
TGFb SMAD3 inh – qHTS for Inhibitors of TGF-b; HepG2 CAGA-GFP TGF-b/SMAD3 reporter, GFP fluorescence, 18 h; TGF-beta stimulated, 500 pg/mL final; Potency, µM (doses to about 46.1 µM), for inactives: at the top dose activity, negative = inhibition, usual class: inhibitors; hit rate 1.2% among 410,000; AID 588855, 2011; also: % is scaled to controls: 0 for no effect and ±100 for the full control effect; nearly all actives have a fitted effect of over 65% in size
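HEPG2 CAGA-GFP reporter cells (1000/well, DMEM with 1% FBS) received compounds, then recombinant TGF-beta at 500 pg/mL final for 18 hours at 37 degrees C. Per-cell GFP summed per well was normalised to unstimulated and stimulated DMSO controls before curve fitting.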
Starred values were filed as active, the others as inactive; i = inactive; ? = inconclusive; . = no result shown; [ ] = another dose, or the depositor's remark. This is a sample that favours compounds with a hit; in the whole collection about 17% have one here. Calls follow the shape of the dose curve; as a rule, active = well fitted curve in the direction sought with a large enough effect; inconclusive = small, poorly fitted or top-dose-only effect, or another doubt; inactive = no such curve, though single readings can be large; an effect the other way counts as inactive or inconclusive. Potency is read from the fitted curve at half-maximal effect.

SMILES	HepG2 viability	DT40 TDP1 no CPT	ATXN2 expr inh	ATXN viability	DT40 TDP1 CPT	TGFb SMAD3 inh
O=C(OC1CCN(c2ncc(C(F)(F)F)cc2Cl)CC1)c1cccc(C(F)(F)F)c1	-7.6%	-14.3%	-14.0%	i	-10.6%	-0.7%
CCOC(=O)c1c(C)n(-c2ccccc2)c2ccc(OC(=O)c3cccc(OC)c3OC)cc12	-21.5%	-26.2%	7.2%	i	-18.4%	-34.3%
CCN(CC)C(=O)Cn1cc(/C=C(\C#N)C(=O)N2CCN(c3ccccc3)CC2)c2ccccc21	-6.1%	?	-1.0%	?	20.6µM*	?
COc1cc(C)ccc1OCCSc1nc2ccc(NC(=O)c3cccs3)cc2s1	-13.4%	16.4µM*	-16.1%	i	?	-6.5%
CC1CCN(CC(=O)Nc2cccc(C(=O)Nc3cccc(C(F)(F)F)c3)c2)CC1	-55.5%	16.4µM*	?	?	?	?
CC(C)(C)c1ccc2c(c1)N(CC(=O)N1CCCC1)C(=O)CO2	17.0%	9.5%	23.1%	.	-21.3%	17.9%
c1ccc(-c2csc(N3CCSCC3)n2)cc1	-7.4%	2.3%	87.2%	i	9.7%	0.2%
CCCCOc1ccc(C2=NC(c3ccncc3)=Nc3ccc(Br)cc3N2)cc1	-28.6%	?	0.4%	i	?	-24.9%
OC(Cc1ccccc1Br)c1ncc(-c2cccc(C(F)(F)F)c2)[nH]1 (centres undefined)	-57.8%	16.4µM*	?	?	23.1µM*	?
CCN1CCN(CC(=O)n2c3c(c4ccccc42)CC(C)CC3)CC1 (centres undefined)	-29.8%	18.4µM*	-15.3%	i	?	-6.8%
COc1ccccc1CN1CCCC2(CCN(S(C)(=O)=O)CC2)C1	.	-5.8%	.	.	11.8%	.
CSc1ncc(Cl)c(C(=O)C(C#N)c2nc3c(C)cc(C)cc3c(=O)[nH]2)n1 (centres undefined)	-12.4%	25.9µM*	-31.5%	i	?	?
O=C(C[N+]1(CCc2ccccc2)CCOCC1)c1cccc([N+](=O)[O-])c1	-1.2%	-20.4%	.	.	-4.3%	-9.4%
Cc1cc(CNC(=O)c2cnn(-c3ncc4c(n3)-c3ccccc3CCC4)c2C2CC2)on1	.	?	.	i	-6.3%	.
COc1cccc(CNc2nc(NCC3CC3)nc3ccsc23)c1	-39.5%	2.06µM*	?	?	16.4µM*	?
Cc1cc(NC(=O)c2cc(-c3ccc(C)c(C)c3)nc3ccccc23)no1	-24.5%	10.3µM*	2.8%	?	11.6µM*	0.0%
O=C1CSC(c2ccccc2Cl)N1 (centres undefined)	17.3%	-1.8%	-16.2%[11.3 µM]	i	7.3%	25.1%
C=CCc1c(C)nc(SC)nc1Nc1ccc(C)cc1	-52.2%	20.6µM*	?	i	9.2µM*	?
COc1cccc2cc(C(=O)C3=C(O)C(=O)N(Cc4ccco4)C3c3cccnc3)oc12 (centres undefined)	-24.1%	23.1µM*	-4.8%	i	?	-3.0%
CCOc1cc(CNCCc2ccc(S(N)(=O)=O)cc2)ccc1OCC(=O)NC1CCCCC1	-43.7%	23.1µM*	-14.2%	?	?	1.0%
Cc1cccc(OCC(=O)Nc2ccccc2OCc2cc(=O)n3cc(C)ccc3n2)c1	10.1%	?	.	.	13µM*	33.1%
CCOc1ccc(NC(=O)Cn2nc(SC)c(S(=O)(=O)c3ccccc3)c2N)cc1	-1.4%	?	-13.5%	i	?	-28.6%
CCCC(=O)NC(c1ccc(OC)c(OC)c1)c1c(O)ccc2ccccc12 (centres undefined)	2.5%	-1.5%	9.8%	i	-13.1%	?
Cc1ccc2c(c1)Sc1c(ccc3ccccc13)N2	-6.6%	?	.	i	?	?
COc1cccc2sc(N3CCN(C(=O)CCS(=O)(=O)c4ccc(F)cc4)CC3)nc12	-15.7%	7.31µM*	.	.	5.8µM*	?
SMILES	HepG2 viability	DT40 TDP1 no CPT	ATXN2 expr inh	ATXN viability	DT40 TDP1 CPT	TGFb SMAD3 inh
Fc1ccccc1CSc1ccc(-c2ccco2)nn1	-3.5%	?	.	i	-22.5%	6.4%
CCOc1ccc2nc(NCCCNC(=O)c3cc(OC)c(OC)c(OC)c3)c(C#N)cc2c1	-10.9%	16.4µM*	5.0%	.	13µM*	-7.2%
O=C(NCCO)/C(=C\c1ccco1)NC(=O)c1ccco1	-5.9%	-4.0%	6.3%	i	-4.4%	-6.8%
CCCCNc1cc(NC(C)=O)cc2cc(OC)c(OC)cc12	-31.1%	?	-16.3%	i	18.4µM*	10µM*
CCN(CC)S(=O)(=O)c1ccc(C(=O)N2CCN(C(=O)c3ccco3)CC2)cc1	-0.3%	-1.8%	-1.3%	i	-7.0%	20.0%
Cc1occc1C(=O)NCc1cccs1	23.7%	-25.5%	2.4%	i	-8.8%	-5.9%
Nn1cnnc1N/N=C/c1ccc(Cl)c([N+](=O)[O-])c1	11.2µM*	-20.1%	-18.3%	i	-29.6%	?
C[C@H](CO)N1C[C@H](C)[C@H](CN(C)S(=O)(=O)c2cn(C)cn2)Oc2ccc(NC(=O)Nc3ccc(C(F)(F)F)cc3)cc2CC1=O	-0.1%	13µM*	-0.6%	?	?	?
Cc1ccc(Cl)cc1NC(=O)Cn1nc2c(cc1=O)CC(C)CC2 (centres undefined)	-3.1%	-33.3%	.	.	-16.9%	11.3%
CCN(CC)S(=O)(=O)c1ccc(NC(=O)c2cc(-c3cccs3)nc3ccccc23)cc1	0.3%	?	-13.7%	i	?	?
c1ccn2cc(-c3ccc4c(c3)OCCO4)nc2c1	-82.1%	25.9µM*	.	i	14.6µM*	-0.1%
CC(C=CC(=O)NO)=C[C@@H](C)C(=O)c1ccc(N(C)C)cc1	.	.	167.1%	.	.	.
Cc1cccc(C(=O)OCC(=O)Nc2nnc(-c3ccccc3)o2)c1O	-31.5%	-26.2%	2.3%	i	13.9%	-8.7%
CCOC(=O)C1C(=O)C=C(c2ccc(C)cc2)CC1c1ccc([N+](=O)[O-])cc1 (centres undefined)	3.1%	13µM*	-14.4%	i	?	-18.4%
CCCN(CC(=O)Nc1ccc(F)c(F)c1F)C(=O)c1ccc(=O)n(Cc2ccccc2)n1	-19.7%	?	-5.3%	i	-17.4%	?
O=C(NCc1ccc(Cl)cc1)C1CCC(CNS(=O)(=O)c2ccccc2)CC1 (centres undefined)	-49.5%	?	-36.2%	?	-21.5%	?
COc1ccc(CCNC(=O)c2ccc(Cl)cc2)cc1	-4.9%	-7.7%	1.6%	i	?	-5.4%

Bioassay records: PubChem, National Center for Advancing Translational Sciences (NCATS)
